# Measurements reported in PubChem BioAssay.
# Activity calls are given as the source filed them.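 Rule for the calls, unless noted: active = viability at or under a set limit in both replicates, limit being median viability minus 3 SD (cut at about 48% in these data, passing the limit was not always enough); inconclusive = at or under the limit in just one replicate; inactive = at or above the limit in both replicates.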
# Experiment: growth inhibitors of H69AR lung tumor, primary screen, human, duplicate replicates (AID 580);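 note: 100% = mean luminescence of untreated wells and 0% = no signal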
# Conditions: H69AR lung tumor cells viability, ATP luminescence, 72 h; at 10 µM; stronger effect = lower value
row,SMILES,viability
1,O=C(NCC1CCCO1)C1CCC(CNS(=O)(=O)c2ccccc2)CC1 (stereo not drawn),90.3% (inactive)
2,COC(=O)CSc1ncccc1-c1nc2ccccc2[nH]1,90.8% (inactive)
3,O=C(CSc1nc(-c2ccco2)cc(C(F)(F)F)n1)N1CCCc2ccccc21,84% (inactive)
4,CC(=O)Nc1ccc(NC(=O)Cn2cnc3c(cnn3C(C)(C)C)c2=O)cc1,98.9% (inactive)
5,Cn1c(=O)[nH]c(=O)c2c1nc(N1CCOCC1)n2CC(O)COc1ccc2ccccc2c1 (stereo not drawn),88.3% (inactive)
6,OCC(O)CN1CCN(c2ccccc2)CC1 (stereo not drawn),92.9% (inactive)
7,NS(=O)(=O)c1cc2c(cc1Cl)NC(CSCc1ccccc1)=NS2(=O)=O,92.6% (inactive)
8,CN(CC(=O)N1CCCc2c1c(=O)oc1ccc(O)cc21)Cc1ccccc1,90% (inactive)
9,CCc1c(C)nc2ncnn2c1NCCc1ccc(OC)c(OC)c1,80.6% (inactive)
10,Cc1nn(-c2ccccc2)c2[nH]c(C(F)(F)F)cc(=O)c12,108% (inactive)
11,N#CCc1ccc(NC(=O)Nc2cccc(Cl)c2)cc1,92.5% (inactive)
12,c1coc(-c2nnc(-c3cccs3)o2)c1,102% (inactive)
13,COc1cc(SC)ccc1C(=O)Nc1ccccc1C#N,70.5% (inactive)
14,CCCCCn1c(CN2CCN(c3cccc(Cl)c3)CC2)nc2c1c(=O)n(C)c(=O)n2C,88% (inactive)
15,COc1ccccc1-n1c(SCC(=O)NC(C)(C)C)nnc1-c1ccco1,96.1% (inactive)
16,NS(=O)(=O)c1cc2c(cc1Cl)NC=NS2(=O)=O,100% (inactive)
17,Cc1cc(C)n(-c2nc3sc4c(c3c3nnc(SC(C)C)n23)CC(C)(C)OC4)n1,84.4% (inactive)
18,N=c1nc(N2CCCCC2)cc(N)n1O,99.8% (inactive)
19,CN(C)C(=O)Oc1ccc[n+](C)c1,87% (inactive)
20,O=S(=O)(c1cccs1)N1CCN(Cc2nc3ccccc3s2)CC1,84.9% (inactive)

row,SMILES,viability
1,O=C(Nc1ccccc1C(=O)O)c1cccc(NC(=O)c2ccc(Br)o2)c1,102% (inactive)
2,COc1ccc(Cn2c(N)c(C#N)c3nc4ccccc4nc32)cc1OC,99.5% (inactive)
3,CC(=O)SCC(=O)N=c1sc2cc(F)ccc2n1C,93.4% (inactive)
4,C=CCOC(=O)C1=C(C)NC(=O)NC1c1cn(-c2ccccc2)nc1-c1cccs1 (stereo not drawn),91% (inactive)
5,O=S(=O)(NCc1cn2ccccc2n1)c1cc(F)ccc1F,96.6% (inactive)
6,COc1cc(C(=O)Nc2cc(-c3ccccc3)[nH]n2)cc(OC)c1OC,26% (active)
7,CC(C)(Oc1ccc(Cl)cc1)C(=O)NCc1ccncc1,94.2% (inactive)
8,O=C(CCNS(=O)(=O)c1ccc(Br)s1)N1CCCCC1,94.2% (inactive)
9,CCOc1ccc(NC(=O)CC2NCCNC2=O)cc1 (stereo not drawn),95.3% (inactive)
10,CC(=O)Nc1ccc(Cc2ccncc2)cc1,96.1% (inactive)
11,CCOC(=O)N1CCC(N(C(=O)Nc2cccc(OC)c2)C(C)CC)CC1 (stereo not drawn),96.9% (inactive)
12,Cc1nc(-c2coc3cc(OCC(=O)O)ccc3c2=O)cs1,90.5% (inactive)
13,Cc1ccc2nc(-c3ccc(S(=O)(=O)N4CCOCC4)cc3)cn2c1,105% (inactive)
14,Cc1[nH]nc2c1C(c1ccc(F)cc1)C1=C(CC(C)(C)CC1=O)N2 (stereo not drawn),87.4% (inactive)
15,CC(C)Oc1ccc2c(=O)c(-c3ccccc3)coc2c1,89.7% (inactive)
16,COc1ccc(-c2[nH]nc3c2C(c2ccncc2)C(C#N)=C(N)O3)cc1 (stereo not drawn),92.2% (inactive)
17,O=C(c1cccc2c1C(=O)N(Cc1cccnc1)C2)N1CCN(c2ccccc2)CC1,93.3% (inactive)
18,COc1ccc(OC)c(NS(=O)(=O)Cc2ccccc2)c1,97.5% (inactive)
19,O=C(Nc1ccc(F)cc1)N(CCCN1CCOCC1)Cc1cc2cc3c(cc2[nH]c1=O)OCO3,90.8% (inactive)

# Experiment: reversal of MRP1-mediated doxorubicin resistance, pilot screen, H69AR cells, doxorubicin co-treatment (AID 601;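 active = viability loss from added drug above about 55%, and viability with drug at most 40%, in both replicates, limit read from the data, passing the limit was not always enough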)
# Conditions: H69AR cells + 2 uM doxorubicin, CellTiter-Glo, 72 h; at 10 µM; stronger effect = higher value
row,SMILES,differential viability (reversal)
1,O=C(NCC1CCCO1)C1CCC(CNS(=O)(=O)c2ccccc2)CC1 (stereo not drawn),5.42% (inactive)
2,COC(=O)CSc1ncccc1-c1nc2ccccc2[nH]1,-0.73% (inactive)
3,O=C(CSc1nc(-c2ccco2)cc(C(F)(F)F)n1)N1CCCc2ccccc21,2.16% (inactive)
4,CC(=O)Nc1ccc(NC(=O)Cn2cnc3c(cnn3C(C)(C)C)c2=O)cc1,13.8% (inactive)
5,Cn1c(=O)[nH]c(=O)c2c1nc(N1CCOCC1)n2CC(O)COc1ccc2ccccc2c1 (stereo not drawn),-1.6% (inactive)
6,OCC(O)CN1CCN(c2ccccc2)CC1 (stereo not drawn),-1.6% (inactive)
7,NS(=O)(=O)c1cc2c(cc1Cl)NC(CSCc1ccccc1)=NS2(=O)=O,2.97% (inactive)
8,CN(CC(=O)N1CCCc2c1c(=O)oc1ccc(O)cc21)Cc1ccccc1,-3.29% (inactive)
9,CCc1c(C)nc2ncnn2c1NCCc1ccc(OC)c(OC)c1,-0.53% (inactive)
10,Cc1nn(-c2ccccc2)c2[nH]c(C(F)(F)F)cc(=O)c12,-10.8% (inactive)
11,N#CCc1ccc(NC(=O)Nc2cccc(Cl)c2)cc1,-12.1% (inactive)
12,c1coc(-c2nnc(-c3cccs3)o2)c1,14% (inactive)
13,COc1cc(SC)ccc1C(=O)Nc1ccccc1C#N,-25.8% (inactive)
14,CCCCCn1c(CN2CCN(c3cccc(Cl)c3)CC2)nc2c1c(=O)n(C)c(=O)n2C,38.5% (inactive)
15,COc1ccccc1-n1c(SCC(=O)NC(C)(C)C)nnc1-c1ccco1,-15.2% (inactive)
16,NS(=O)(=O)c1cc2c(cc1Cl)NC=NS2(=O)=O,4.17% (inactive)
17,Cc1cc(C)n(-c2nc3sc4c(c3c3nnc(SC(C)C)n23)CC(C)(C)OC4)n1,2.36% (inactive)
18,N=c1nc(N2CCCCC2)cc(N)n1O,7.85% (inactive)
19,CN(C)C(=O)Oc1ccc[n+](C)c1,5.36% (inactive)
20,O=S(=O)(c1cccs1)N1CCN(Cc2nc3ccccc3s2)CC1,-16.2% (inactive)

row,SMILES,differential viability (reversal)
1,O=C(Nc1ccccc1C(=O)O)c1cccc(NC(=O)c2ccc(Br)o2)c1,7.51% (inactive)
2,COc1ccc(Cn2c(N)c(C#N)c3nc4ccccc4nc32)cc1OC,12.6% (inactive)
3,CC(=O)SCC(=O)N=c1sc2cc(F)ccc2n1C,-2.64% (inactive)
4,C=CCOC(=O)C1=C(C)NC(=O)NC1c1cn(-c2ccccc2)nc1-c1cccs1 (stereo not drawn),-3.71% (inactive)
5,O=S(=O)(NCc1cn2ccccc2n1)c1cc(F)ccc1F,9.41% (inactive)
6,COc1cc(C(=O)Nc2cc(-c3ccccc3)[nH]n2)cc(OC)c1OC,-45.8% (inactive)
7,CC(C)(Oc1ccc(Cl)cc1)C(=O)NCc1ccncc1,5.47% (inactive)
8,O=C(CCNS(=O)(=O)c1ccc(Br)s1)N1CCCCC1,7.65% (inactive)
9,CCOc1ccc(NC(=O)CC2NCCNC2=O)cc1 (stereo not drawn),2.51% (inactive)
10,CC(=O)Nc1ccc(Cc2ccncc2)cc1,8.84% (inactive)
11,CCOC(=O)N1CCC(N(C(=O)Nc2cccc(OC)c2)C(C)CC)CC1 (stereo not drawn),1.43% (inactive)
12,Cc1nc(-c2coc3cc(OCC(=O)O)ccc3c2=O)cs1,1.5% (inactive)
13,Cc1ccc2nc(-c3ccc(S(=O)(=O)N4CCOCC4)cc3)cn2c1,6.21% (inactive)
14,Cc1[nH]nc2c1C(c1ccc(F)cc1)C1=C(CC(C)(C)CC1=O)N2 (stereo not drawn),-0.39% (inactive)
15,CC(C)Oc1ccc2c(=O)c(-c3ccccc3)coc2c1,6.81% (inactive)
16,COc1ccc(-c2[nH]nc3c2C(c2ccncc2)C(C#N)=C(N)O3)cc1 (stereo not drawn),2.15% (inactive)
17,O=C(c1cccc2c1C(=O)N(Cc1cccnc1)C2)N1CCN(c2ccccc2)CC1,3.83% (inactive)
18,COc1ccc(OC)c(NS(=O)(=O)Cc2ccccc2)c1,-14.4% (inactive)
19,O=C(Nc1ccc(F)cc1)N(CCCN1CCOCC1)Cc1cc2cc3c(cc2[nH]c1=O)OCO3,7.71% (inactive)
